Drawing on PubChem BioAssay AID648 (SRMLSC, 2007), this text covers viability for 43 compounds.

In all, about 86,000 compounds went through this assay and about 920 (1.1%) were called active.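 How the source made its calls: active means viability at or below 30%; inactive means viability above 30%.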 Only a selection was taken, and actives are over-represented in it overall.

This assay is described as follows: inhibitors of HUVEC proliferation, primary screen, cell-based, 384-well (AID 648).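 Further: 100% = median luminescence of DMSO-only cell control wells on each plate.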 To be noted: CellTiter-Glo luminescence, 72 h, stronger effect = lower value, screened at 10 µM (by protocol).
The viability is a read-out of living cells in per cent, often relative to untreated cells. In the case of `CC(=O)Nc1ccc(NC(=O)CSCc2cnn(-c3ccccc3)c2-n2cccc2)cc1`, the viability is 89.5% (inactive). As to `Cc1ccc(C2(C(F)(F)F)N=C3Sc4cc(C)cc(C)c4N3C(=O)N2)cc1` (stereo not drawn), the viability was 21.8% (active). On to `CCNS(=O)(=O)c1ccc(NC(=O)Nc2cccc(C(F)(F)F)c2)cc1`, for which the viability was 29.7% (active). As for `Cc1ccc(S(=O)(=O)NCCSC(C)(C)C)cc1`, the viability is 103% (inactive).

`Cc1ccc(-c2noc(CC(c3ccccc3)c3ccccc3)n2)cc1`: the viability was 135% (inactive).

As to `COc1ccc(/C=C/C(=O)Nc2c(C)nn(C)c2C)cc1COc1ccc(Br)cc1`, the viability is 46.5% (inactive). With `N#Cc1c(NC(=O)CSc2nc3ccccc3c(=O)n2Cc2ccco2)sc2c1CCCC2` the figure was 58.5% (inactive). As for `COC(=O)c1nc2ccccc2s1`, the viability was 93.3% (inactive). Regarding `OCCN1CCOCCOCCN(CCO)CCN(CCO)CC1`, the viability was 105% (inactive). The value for `COc1ccc(-c2nnco2)cc1OC` was 102% (inactive). For the compound `Oc1ccc2ccc3cccc[n+]3c2c1`, the viability was 97.5% (inactive). In the case of `COc1ccc(-n2nnnc2SCc2nc(N)nc(N3CCOCC3)n2)cc1`, the viability was 96.3% (inactive). For `O=C(Nc1ccc2nc3n(c(=O)c2c1)CCCCC3)c1ccccc1Cl`, the viability is 109% (inactive). The value for `CC(Oc1ccc(Cl)cc1)c1ccnn1S(C)(=O)=O` (stereo not drawn) was 73.7% (inactive). Consider `COc1cc(CC(=O)NCc2cccs2)cc(OC)c1OC`, for which the viability was 98.3% (inactive). Regarding `C/C(=N\NC(=O)c1nc(C)cc(C)n1)c1ccccc1`, the viability was 93.6% (inactive). Consider `CCN(CC)CCCNC(=O)CCc1ccccc1`, for which the viability is 103% (inactive). With `CCn1c(COc2ccc(OC)cc2)nnc1SCC(=O)Nc1cc(OC)ccc1OC` the figure was 98% (inactive). With `Cc1cc(N)n2nc(-c3ccc(C(C)(C)C)cc3)cc2n1` the figure was 24.9% (active); with `O=C(Cc1cccc2ccccc12)Nc1ccc2oc(-c3ccccc3)nc2c1`, 49.6% (inactive). With `CCCCc1nnc(NC(=O)CS(=O)(=O)Cc2ccccc2)s1`, the viability is 107% (inactive). Turning to `CCN1CCN(C(c2cccnc2)c2cc(Cl)c3cccnc3c2O)CC1` (stereo not drawn), the viability was 74.6% (inactive). As for `CCn1c(SCC(=O)Nc2ccc(S(=O)(=O)Nc3onc(C)c3C)cc2)nnc1-c1ccccc1`, the viability is 89.5% (inactive). For the compound `O=C(O)CCC(=O)NCc1ccc2[nH]c3c(c2c1)CCCC3`, the viability is 98.8% (inactive). In the case of `COc1cc2c(cc1OC)C(C(C)C)=NC(C)(C)C2`, the viability is 90.5% (inactive).

With `CCOc1ccc(S(=O)(=O)Nc2ccc(S(=O)(=O)Nc3cc(OC)ccc3OC)cc2)cc1`, the viability is 95.7% (inactive). In the case of `C#CCNc1nc(C(C)C)nc2c1nnn2Cc1ccccc1F`, the viability is 127% (inactive). `CC(C)c1ccc(-c2noc(C3CCCN(S(C)(=O)=O)C3)n2)cc1` (stereo not drawn): the viability was 82.4% (inactive).

With `COCCNc1nc(-n2nc(C)cc2C)nc2sc3c(c12)CCCC3`, the viability is 78% (inactive).

As to `COc1ccc(-c2cn(-c3ccc(C)cc3)c(=O)n2CC(=O)Nc2ccc(OC)c(OC)c2)cc1`, the viability is 92.4% (inactive). As to `Cc1ccc(CNC(=O)C2CCCN2C(=O)NCc2ccccc2)cc1` (stereo not drawn), the viability is 102% (inactive). `O=C(NC1CCCCC1)c1ccc(CNc2c(N3CCOCC3)c(=O)c2=O)cc1`: the viability was 105% (inactive). `CC(=O)Oc1cc2c(C(=O)NCCN3CCOCC3)c(C)oc2c2ccccc12`: the viability was 4.78% (active). In the case of `Cc1nc(Nc2ccc3c(c2)OCCO3)c2nnn(Cc3ccccc3Cl)c2n1`, the viability was 29.5% (active).

Consider `Cc1cc(NC(=O)CCC(=O)N(CC(=O)NCC2CCCO2)c2ccccc2C)no1` (stereo not drawn), for which the viability was 105% (inactive). As to `Cc1coc2c(O)cc3c(c12)OC1(N2CCCCC2)C(=O)NCCCC31` (stereo not drawn), the viability is 6.44% (active).

Take `C=CCn1c(N)c(C(=O)OCC(C)C)c2nc3ccccc3nc21`: the viability was 66.4% (inactive).

Take `CC(C)c1ccc(OCC(O)Cn2cnc3ccccc32)cc1` (stereo not drawn): the viability was 84.8% (inactive). `COn1c(=O)c(=O)n(OC)c2ccccc21`: the viability is 105% (inactive). Consider `Cc1nnc(SCC(=O)N2CCN(c3ccccc3)CC2)n1-c1ccccc1`, for which the viability was 93.5% (inactive). Take `CN(Cc1ccccc1)C(=O)COc1ccccc1`: the viability was 98.7% (inactive).

Turning to `CCN(CC)C(=O)CSc1ncnc2c1cnn2-c1ccccc1`, the viability was 123% (inactive). `COC(=O)c1[nH]c2ccc(Br)cc2c1NC(=O)Oc1ccccc1`: the viability was 86.1% (inactive).
